The record followed here is ChEMBL document CHEMBL1157539, “Thousands of chemical starting points for antimalarial lead identification” (Nature, 2010).

Where “and” joins values, the source holds several entries; their conditions need not be identical. Equal values may be shown once.

What all share (format): functional
Assay [1] deals with Plasmodium falciparum. Put plainly: GSK_TCMDC: Inhibition of Plasmodium falciparum 3D7 in whole red blood cells, using parasite LDH activity as an index of growth. Test compounds present at 2uM.
Assay [2] relates to Plasmodium falciparum. Put plainly: GSK_TCMDC: Inhibition of Plasmodium falciparum Dd2 in whole red blood cells, using parasite LDH activity as an index of growth. Test compounds present at 2uM.
In assay [3] the test system is HepG2. Put plainly: GSK_TCMDC: Percent inhibition of human HepG2 cell line. Test compounds present at 10uM.

In the case of `CCCCCC(C)C(C)c1cc(O)c2c3c(c(=O)oc2c1)CN(Cc1ccccc1)CC3.Cl` (stereo not given), the Inhibition (in general, the percentage by which the read-out fell short of the control) in assay [1] was found to be 99%; in assay [2], 47%; in assay [3], 4%.

Turning to `CC[C@H]1CN2CC[C@H]1C[C@H]2[C@H](O)c1ccnc2ccc(O)cc12.Cl`, the figures for the Inhibition in assay [1], in assay [2] and in assay [3] were 99%, 2% and 11%, respectively.

For the molecule `CC[C@H]1CN2CC[C@H]1C[C@@H]2[C@@H](OC(=O)c1ccc(Cl)cc1)c1ccnc2ccc(OC)cc12`, the Inhibition in assay [1] is 89%; in assay [2] it was 0%; in assay [3], 0%.

On to `S=C(Nc1ccccc1Cl)NC1CCC(CN2CCC(c3c[nH]c4ccccc34)CC2)CC1` (stereo not given), for which the figures for the Inhibition in assay [1], in assay [2] and in assay [3] were 90%, 12% and 31%, respectively.

Consider `Cc1[nH]c2cc(F)ccc2c1C1=CCN(CCCCC2(C)C(=O)Nc3c(F)cccc32)CC1` (stereo not given), for which the Inhibition in assay [1] was 96%; in assay [2], 89%; in assay [3], 15%.

As for `FC(F)(F)c1cccc(N2CCC(CN3CCC(c4c[nH]c5ccccc45)CC3)CC2)n1.O=C(O)C(F)(F)F`, the Inhibition in assay [1] came to 84%; in assay [2], 10%; in assay [3], 41%.

With `O=C(/C=C/c1ccc(Cl)c(Cl)c1)NC1CCC(CN2CCC(c3c[nH]c4ccc(O)cc34)CC2)CC1` (stereo not given), the Inhibition in assay [1] is 100%; in assay [2] it was 100% and 99%; in assay [3], 35% and 38%.

On to `CC1CN=C(Nc2ncc(Cl)cc2Cl)N1.Cl` (stereo not given), for which the Inhibition in assay [1] is reported as 99%; in assay [2], 3%; in assay [3] it was 2%.

Turning to `COC(=O)c1ccc(CC(C)NCC(O)c2cccc(C(F)(F)F)c2)cc1` (stereo not given), the Inhibition in assay [1] was 94% and 97%; in assay [2] it was 73% and 87%; in assay [3], 0%.

Take `CC[C@H]1CN2CC[C@@H]1C[C@H]2[C@H](O)c1cc(N2CCC(CO)CC2)nc2ccc(OC)cc12`: the Inhibition in assay [1] amounted to 99%; in assay [2] it was 99%; in assay [3] it was 4%.
